Data as given in PubChem BioAssay (Tox21).
Results filed as inconclusive are left out. Entries that show only a call come without a potency. Active and inactive are the calls of the source. Calls follow the shape of the dose curve; as a rule, active = well fitted cell-killing curve with a large enough effect in the repeat runs; inconclusive = weak or mixed curves; inactive = no such curve, though single readings can be large or run the other way.

test: qHTS assay to identify small molecule antagonists of the peroxisome proliferator-activated receptor delta (PPARd) signaling pathway - cell viability counter screen (AID 743213); conditions: PPARd-bla HEK293H viability, CellTiter-Glo luminescence, 17 h; series mostly up to 62 µM; also: nearly all actives have a fitted effect of over 50% in size
From the text: U.S. Tox21 Program National Center for Advancing Translational Sciences [NCATS] NIH Chemical Genomics Center [NCGC] U.S. Environmental Protection Agency [EPA] National Institutes of Environmental Health Sciences [NIEHS] National Toxicology Program [NTP] U.S. Food and Drug Administration [FDA] Tox21 Assay Overview: The peroxisome proliferator-activated receptors (PPARs) are lipid-activated transcription factors of the nuclear receptor superfamily with three distinct subtypes namely PPAR alpha, PPAR delta (PPARd) and PPAR gamma. All these subtypes heterodimerizes with Retinoid X receptor (RXR) and have different physiological functions. […] To identify the compounds that inhibit PPAR-delta signaling, GeneBLAzer PPAR delta UAS-bla HEK293H cell line (Invitrogen, Carlsbad, CA, USA) containing a beta-lactamase reporter gene under the control of an Upstream Activator Sequence (UAS) was used to screen the Tox21 compound library. The cytotoxicity of the Tox21 compound library against the PPARd-bla cell line was tested in parallel by measuring the cell viability using CellTiter-Glo assay (Promega, Madison, WI) in the same wells.
Tox21 Assay Protocol Summary: PPARd-bla cells were dispensed at 3000 cells/5uL/well in 1536-well black wall/clear bottom plates using a Multidrop Combi (Thermo Fisher Scientific, Waltham, MA) dispenser. After the assay plates were incubated at 37 C and 5% CO2 for 5 h, 23 nL of compounds dissolved in DMSO, positive controls or DMSO only was transferred to the assay plate by a Pintool station (Kalypsys, San Diego, CA), followed by addition of 1ul L165041 (300 nM, final concentration in the wells). The assay plates were incubated at 37 C for 17 h, and then 1 uL of LiveBLAzerTM B/G FRET substrate was added using a Bioraptr Flying Reagent Dispenser (FRD) workstation (Beckman Coulter, Indianapolis, IN, USA). The assay plates were incubated at room temperature for 2 h and fluorescence intensity was measured by an Envision plate reader (PerkinElmer, Shelton, CT). For cell viability readout that measures cytotoxicity, 3 ul/well of CellTiter-Glo reagent was added into the assay plates using a Bioraptr FRD. After 30 min incubation at room temperature, the luminescence intensity in the plates was measured using a ViewLux plate reader (PerkinElmer).

For `CCC/C=C/CO`, which Potency is on record?
Its Potency is “inactive”.

With `N#Cc1ccc(C(c2ccc(C#N)cc2)n2cncn2)cc1` as the molecule, how does the Potency read?
Its Potency is “inactive”.

For `CCCCC(CC)COC(=O)COc1cc(Cl)c(Cl)cc1Cl` (stereo not given), which Potency is on record?
Its Potency is “inactive”.

With `Nc1cccc(S(=O)(=O)O)c1` as the molecule, how does the Potency read?
The Potency was “inactive”.

Which Potency does the source give for `CC1=NN(c2cc(Cl)c(S(=O)(=O)O)cc2Cl)C(=O)C1N=Nc1ccc(S(=O)(=O)O)cc1` (stereo not given) here?
Its Potency is “inactive”.

Which Potency does the source give for `CCCCCCn1c(=O)c2c(ncn2C)n(C)c1=O` here?
The Potency was “inactive”.

For `Oc1ccccc1F`, which Potency is on record?
Its Potency is “inactive”.

With `O=CCCc1ccccc1` as the molecule, how does the Potency read?
The Potency was “inactive”.

With `O=[N+]([O-])c1nccn1CO[C@@H](CO)[C@H](O)CO` as the molecule, how does the Potency read?
Its Potency is “inactive”.

With `CCc1nnc(NS(=O)(=O)c2ccc(N)cc2)s1` as the molecule, how does the Potency read?
The Potency was “inactive”.

For `CC(C)(C)c1cccc(O)c1`, which Potency is on record?
The Potency was “inactive”.

With `CC(C)C1=CC2=CC[C@@H]3[C@](C)(CCC[C@@]3(C)C(=O)O)[C@H]2CC1` as the molecule, how does the Potency read?
Its Potency is “inactive”.

For `O=C(Cl)c1cccc([N+](=O)[O-])c1`, which Potency is on record?
Its Potency is “inactive”.

Which Potency does the source give for `CC(=O)N(CC(O)CN(C(C)=O)c1c(I)c(C(=O)NCC(O)CO)c(I)c(C(=O)NCC(O)CO)c1I)c1c(I)c(C(=O)NCC(O)CO)c(I)c(C(=O)NCC(O)CO)c1I` (stereo not given) here?
The Potency was “inactive”.

Which Potency does the source give for `CCc1cc(Cl)c(OC)c(C(=O)NC[C@@H]2CCCN2CC)c1O` here?
Its Potency is “inactive”.

For `OCc1ccccc1O`, which Potency is on record?
The Potency was “inactive”.

For `C1CSCCS1`, which Potency is on record?
Its Potency is “inactive”.

With `c1ccc(CN(CC2=NCCN2)c2ccccc2)cc1` as the molecule, how does the Potency read?
Its Potency is “inactive”.

For `Cn1cnc2c(F)c(Nc3ccc(Br)cc3Cl)c(C(=O)NOCCO)cc21`, which Potency is on record?
The Potency was “inactive”.

For `Cc1ccc(C(C)C)cc1O`, which Potency is on record?
Its Potency is “inactive”.

For `CC/C=C\CCOC(=O)C(C)C`, which Potency is on record?
Its Potency is “inactive”.

With `CC(C)(CO)[C@@H](O)C(=O)NCCC(=O)O` as the molecule, how does the Potency read?
The Potency was “inactive”.

For `CN1CCN(N)CC1`, which Potency is on record?
Its Potency is “inactive”.

With `O=S(=O)(O)C(F)(F)F` as the molecule, how does the Potency read?
Its Potency is “inactive”.

For `CC(C)CC(=O)OCc1ccccc1`, which Potency is on record?
Its Potency is “inactive”.

For `CN1C(=O)CC(c2ccccc2)C1=O` (stereo not given), which Potency is on record?
Its Potency is “inactive”.

With `CN1CCC[C@@H]1Cc1c[nH]c2ccc(CCS(=O)(=O)c3ccccc3)cc12` as the molecule, how does the Potency read?
Its Potency is “inactive”.

With `Cc1ncc(CO)c(CN)c1O` as the molecule, how does the Potency read?
Its Potency is “inactive”.

Which Potency does the source give for `Cc1c(-c2ccccc2)oc2c(C(=O)OCCN3CCCCC3)cccc2c1=O` here?
The Potency was “inactive”.

With `C/C(=N\O)[C@@H](C)NCC(C)(C)CN[C@H](C)/C(C)=N/O` as the molecule, how does the Potency read?
Its Potency is “inactive”.

For `CN(C)Cc1ccccc1`, which Potency is on record?
The Potency was “inactive”.

For `COC(=O)/C=C(/C)N`, which Potency is on record?
The Potency was “inactive”.

Which Potency does the source give for `CC(C)Nc1nc(N)nc(Cl)n1` here?
Its Potency is “inactive”.

For `O=Cc1ccc(F)c(Br)c1`, which Potency is on record?
The Potency was “inactive”.

With `C=CC1CO1` (stereo not given) as the molecule, how does the Potency read?
Its Potency is “inactive”.

Which Potency does the source give for `CC1=C2[C@H](/C=C(\C)C(=O)O)CC[C@@H](C)[C@H]2CC1` here?
Its Potency is “inactive”.

Which Potency does the source give for `CCOC(=O)CS` here?
The Potency was “inactive”.

With `Cc1cc(S(=O)(=O)O)c(N)cc1Cl` as the molecule, how does the Potency read?
Its Potency is “inactive”.

For `CO[C@@]1(NC(=O)CSCC#N)C(=O)N2C(C(=O)O)=C(CSc3nnnn3C)CS[C@@H]21`, which Potency is on record?
Its Potency is “inactive”.

For `CCCCNc1cc(C(=O)O)cc(S(N)(=O)=O)c1Oc1ccccc1`, which Potency is on record?
Its Potency is “inactive”.
